Pf Dd2 growth: Plasmodium falciparum Dd2 growth inhibition | 4.3% of 120,000 active | Potency, µM (top dose mostly 28.9 µM), without a hit: at the top dose activity, negative = inhibition, usual class: inhibitors | AID 1347417 | P. falciparum Dd2 growth, SYBR Green, 72 h; active = well fitted inhibition curve with a large enough effect;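 note: plate controls were DMSO vehicle for no effect and reference drug for full effect; nearly all actives have a fitted effect of over 65% in size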
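Readout: SYBR Green fluorescence, 485 nm excitation, 535 nm emission, after ~16 h lysis at 37C. Before that, Dd2-infected red cells (2.5% hematocrit) grew 72 h with compound, 29 uM top final concentration.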
* hit, by the source's call; i = inactive; [ ] = dose if it differs, or a comment. The sample as a whole holds a higher share of hits than the screen did. Potency is the fitted concentration of half-maximal effect.

SMILES	Pf Dd2 growth
Cc1noc2c(-c3ccc(N4CCOCC4)cc3)cc(-c3ccccc3)nc12	i
CCC1CN(C(=O)c2cc(F)ccc2OC)CCC(=O)N1Cc1ccccc1 (stereo not drawn)	14.3%
COc1ccc(CCC(=O)NCC2Cn3cccc3C(=O)N2C)cc1 (stereo not drawn)	18.8%
CCN1CCN(CCCNC(=O)Cn2c(-c3cccs3)cc3cc(Cl)ccc32)CC1	11.2µM*
CN1CCN(C(=O)c2cccc3c2NCCC3)CC12CCNC(=O)CC2 (stereo not drawn)	-17.6%
COc1ccc(C2Cn3nnc(C(=O)N4CCC(C(=O)NC(C)C)CC4)c3CO2)cc1 (stereo not drawn)	3.6%
CN(C(=O)Cn1cccc1-c1nc(-c2ccc(F)cc2)no1)c1ccccc1	-3.3%
CCc1cccc(NC(=O)c2ccc3c(c2)N(CC)C2CCCCCN2C3=O)c1 (stereo not drawn)	5.62µM*
Fc1cccc(-c2cnc(Nc3cncnc3)c3c2CCO3)c1	-27.0%[44.1 µM]
CN(C)C[C@@H]1CN(c2ncccn2)C[C@H]1NS(=O)(=O)c1cccnc1	i
CCN1CCN(C(=O)c2cnn(-c3ccc(F)cc3F)c2C2CCN(C(=O)OC(C)(C)C)CC2)CC1	-5.8%
CC(C)c1ccc(OCc2nnc(C(=O)N3CCC[C@@H]3C)n2-c2cccnc2)cc1	i
Cc1ccc(C(=O)N2CCCN(CC3CC3)C(C(C)C)C2)cn1 (stereo not drawn)	-16.5%
CC(C)NC(=O)C1CCC(=O)N1C1CCN(C(=O)CCC2CCCC2)CC1 (stereo not drawn)	14.6%
COCCN1C(=O)c2ccccc2C(C(=O)NCc2ccccc2)C12CCCC2 (stereo not drawn)	-14.5%
CCC(=O)N(C1CCOCC1)C1CCN(Cc2cc(F)cc(F)c2)CC1	-21.7%
O=C(NCc1ccc(-c2cccc(Cl)c2)o1)[C@H]1CCC[C@@H](O)C1	-26.5%
COc1cccc(-n2c(SCc3cccc(C)c3)nc3c([nH]c4ccccc43)c2=O)c1	10µM*
COc1ccc(CNC(=O)c2ccc3c(c2)N(Cc2ccccc2)CCS3)cc1	-5.6%
O=C(NC[C@H]1OC[C@@H](NC2CCC2)[C@@H]1O)c1ccc(F)cc1	i
COc1cc(OC)c(NC(=O)C(C)n2c(=O)cc(-c3ccccc3)c3c(C)nn(C)c32)cc1Cl (stereo not drawn)	10µM*
Cc1noc(C)c1S(=O)(=O)N1CCC2(CC1)CCC(O)(CN(C)C)CC2	-17.6%
Cn1cc(S(=O)(=O)c2cccc(Cl)c2)c(=O)c2cc(F)c(N3CCN(c4ccccc4)CC3)cc21	-0.5%
O=C(c1ccc(C(F)(F)F)cc1)N1CCC(N2Cc3ccccc3C2=O)CC1	10.8%
N#Cc1ccc(S(=O)(=O)N2CCCC(CO)CCNC(=O)CC2)cc1 (stereo not drawn)	-24.9%
SMILES	Pf Dd2 growth
Cc1cc(Nc2cccc(Cl)c2)nc2ccc(NC(=O)c3cncc(Br)c3)cc12	2.82µM*
C1CNCC(c2nc(CCOCC3CCOCC3)no2)C1 (stereo not drawn)	-3.5%
FC(F)(F)c1ccc(CN2CC(N3CCc4ccccc43)C2)cc1	0.8%
Cn1ncc2c(C(=O)NCc3ccc(F)cc3)cc(-c3ccc([S+](C)(=O)[O-])cc3)nc21	-15.8%
Cc1nccc(-c2ccccc2)c1C(=O)N[C@H]1C[C@@H]2OCC[C@H]12	-4.9%
Fc1ccc(-c2noc([C@@H]3CCCN3Cc3ccc(Cl)cc3)n2)nc1	i
O=C(CSc1nc2c([nH]c3ccccc32)c(=O)n1-c1ccc(F)cc1)N1CCCCC1	17.3%
COc1ccccc1C(=O)N1CCC(N2CCOC2=O)CC1	3.8%
CCCCn1cc(S(=O)(=O)c2cc(C)ccc2C)c(=O)c2cc(F)c(F)cc21	-10.6%
Cc1cccc(C)c1C(=O)NC1CC(=O)N(Cc2cccc(F)c2)C1 (stereo not drawn)	-6.4%
CCC(C(=O)N1CCc2onc(-c3ccc(F)c(F)c3)c2C1)n1cccn1 (stereo not drawn)	-24.4%
CCOc1ccccc1C(=O)N1CCC(CC(=O)NCc2ccccc2)C1 (stereo not drawn)	-9.6%
O=C1Nc2cnccc2C2(CCN(C(=O)OCc3ccccc3)C2)O1 (stereo not drawn)	i
O=C1NC(=NC2CCCCC2)C2(CCN(CC3CC3)CC2)N1c1cc(F)cc(F)c1	-25.2%
COc1cccc(CNC(=O)[C@@]23CCCC[C@H]2N(CCC(C)C)C(=O)CC3)c1OC	-32.0%
C=CCNC(=O)N1CCC(O)(c2csc(CN3CC[C@@H](O)C3)n2)CC1	4.3%[44.1 µM]
CCOc1cc(=O)n2c(c1C(=O)Nc1ccc(OC)c(OC)c1)CCCC2	17.8%
O=C(c1ccsc1)N1CCC2(CC1)N=C(c1ccc(Cl)cc1)NO2	i
OC1(CN2CCCCC2)CCN(Cc2ccc(F)c(Cl)c2)C1 (stereo not drawn)	8.91µM*
COc1ccc(CCN2C(=O)c3[nH]nc(-c4ccccc4O)c3C2c2cccc(OC)c2)cc1 (stereo not drawn)	10µM*
COc1ccc(C(=O)N[C@@H]2CCC[C@@H]2C(=O)N2CCN(c3cc(C)ccc3C)CC2)cn1	10µM*
COCCNC(=O)[C@@H]1C[C@@H](O)CN1C1CCN(C(=O)c2sccc2C)CC1	-6.8%
N#Cc1nc(/C=C/c2ccc(F)cc2)oc1N1CCN(c2ccccc2)CC1	60.0%
O=C(C1CCCC1)N1CC2(CCCN(Cc3ccc(Cl)cc3)C2)Cc2ccccc21 (stereo not drawn)	12.6µM*
C#CCNC(=O)[C@@H]1Cc2c[nH]c3cccc(c23)[C@H](CC(C)C)N1	i
SMILES	Pf Dd2 growth
NC(=O)[C@H](Cc1ccccc1)NCc1cc(=O)c2cc(F)ccc2[nH]1	-10.3%
CC(C)c1nc2c(c(-c3ccc(Cl)cc3)n1)CCN([S+](=O)([O-])c1ccccc1)CC2	11.2µM*
CC1=C[C@@H](CNC(=O)CC2(CC(=O)O)CCCC2)[C@H](C(C)C)C[C@H]1Cc1nc2ccccc2n1C	i
CC(C)N(Cc1ccccc1)C(=O)C1CCCN(c2ncnc3onc(-c4ccc(F)cc4)c23)C1 (stereo not drawn)	8.91µM*
COCCNC(=O)C(C)N1C(=O)COc2ccc(C(=O)COc3ccc(C)c(C)c3)cc21 (stereo not drawn)	-16.6%
Cc1ccccc1-n1nc(-c2c(C)nc3scc(CC(=O)N4CCCC4)n3c2=O)cc1C	i
Cc1cc(F)ccc1OC1CN(Cc2cccnc2)C1	6.31µM*
Cc1ccc(NC(=O)N2CCC(CCNC(=O)C3(c4ccccc4)CC3)CC2)cc1F	i
CCC(=O)N1CCc2cc(Br)cc(S(=O)(=O)N3CCCC(C(=O)Nc4cc(C)ccc4OC)C3)c21 (stereo not drawn)	i
CC(=O)N1CCC(Oc2ccc(Cl)cc2C(=O)N(C)Cc2sccc2C)CC1	-7.2%
COC(=O)c1cccc(NC(=S)N[C@H]2CO[C@H]3[C@@H]2OC[C@@H]3n2cc(-c3ccccc3)nn2)c1	i
N#C/C(=C/c1cn(Cc2ccc(F)cc2)c2ccccc12)C(=O)Nc1cccc(Cl)c1	10µM*
CCc1nc2c(c(-c3ccc(OC)cc3)n1)CCN(C(=O)c1ccccc1F)CC2	-3.0%
COc1cccc(N2C(=O)NC(=NC3CCCCC3)C23CCCN(C(=O)c2ccccc2OC)C3)c1 (stereo not drawn)	-17.7%
c1ccc2ncc(CN3CC[C@H](c4nc5ccccc5[nH]4)C3)cc2c1	11.2µM*
Cc1cccc(CC(=O)N2CC(F)(F)C[C@H]2c2nnc(C3CC3)o2)c1	2.2%
O=C(c1cccc(Cl)c1)N1CCC(c2nc3c(nnn3Cc3ccc(F)cc3F)c(=O)[nH]2)CC1	2µM*

Compound activity (PubChem)
